Test results reported in the supplement of paper PMC3334620.
In all, about 33,000 sequences were measured (“E-score (-0.5 to 0.5)”: median about -0.0059, highest 2% from about 0.26 on). The entries come from a sample that favours the highest values as a whole.

What follows are sequences tested against T1, Cin5 (UniProt P40917) (assay: PBM E-score (8-mer binding enrichment) (E-score (-0.5 to 0.5)); higher = stronger / more preferred TF binding). Settings: protein concentration: 100 nM; construct: GST-full length.
T1 sequence: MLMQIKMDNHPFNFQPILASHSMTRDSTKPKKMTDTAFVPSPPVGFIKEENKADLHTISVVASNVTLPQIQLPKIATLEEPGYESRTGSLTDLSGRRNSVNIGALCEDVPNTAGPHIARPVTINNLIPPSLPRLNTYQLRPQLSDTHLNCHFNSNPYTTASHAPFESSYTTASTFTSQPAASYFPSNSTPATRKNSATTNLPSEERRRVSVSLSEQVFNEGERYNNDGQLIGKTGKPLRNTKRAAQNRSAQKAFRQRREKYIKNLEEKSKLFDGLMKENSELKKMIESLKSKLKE
In short: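 PURExpress in vitro transcription/translation supplied GST-tagged yeast transcription factors, either full-length or DNA-binding domain. Applied at about 100-200 nM to universal all-10-mer Agilent arrays double-stranded by primer extension, the bound protein was detected with fluorescent anti-GST. E-scores, modified Wilcoxon-Mann-Whitney statistics, were given by the Universal PBM Analysis Suite to ungapped eight-base words pooled with their reverse complements after masliner normalisation.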

Sequence	PBM E-score
AGTTTCTG	0.0528
CCTTTAAG	-0.107
CAGGAGGA	-0.315
GTGGAAAA	0.0919
AGTAATAG	0.279
CTCTGGCC	-0.234
AACTCCCT	-0.142
ACTACCCG	-0.0362
GGATGGCA	0.27
CAATATCA	0.108
CACCCAGG	-0.237
AGGATCGC	-0.0224
GACATAAA	0.239
CGCCCCAC	0.131
AAGACCCG	-0.133
ACGCTAAC	0.0232
CCAGCAAG	-0.182
AAACATGG	0.0681
AATATATA	0.18
GTAGCTTA	0.279
GCAAAGTA	0.175
GGGATTAC	0.264
GGCGGGTA	-0.194
CTAAGCAG	0.042
AATCAGTC	0.0788

Sequence	PBM E-score
TAATGAGA	0.0551
CTGATGTA	0.266
ACATCAGC	0.0733
AATAGAAT	0.106
ATAAGCAA	0.349
CTCGACGC	0.0204
GATATGGA	0.244
GACTAGAC	-0.179
GCGCGAGC	-0.0452
CCCTATGA	-0.066
GACCACTA	0.171
AAGCACAT	0.206
GTAAAGTA	0.305
ACAACCAG	-0.00422
AGAACCTG	-0.127
CCGATTAC	0.23
GCGGTGGA	0.0809
CTCAGCAA	0.0669
TAATGTAA	0.33
CATAAGCC	0.245
TCATATGA	0.272
CCCGTTCA	-0.0227
CTAGTGAC	-0.0966
AGGTTTAT	0.251
AGATCTGA	0.0167

Sequence	PBM E-score
GGATGGCC	-0.296
GCGCGGAA	0.192
ATCGTAAA	0.0952
ATATGAAA	0.259
TATGGGGA	0.27
AGTATTAT	0.0851
AATATATG	0.248
ATTAGGGC	-0.0867
GAATCCGA	0.0296
AATACAAT	0.154
TTACTAAA	0.266
ACAGACAG	0.195
AAGGCCCT	-0.136
GAACAGGA	-0.126
GATAATTA	0.218
CATAATCA	0.385
TACGCCCA	0.0142
CTACACCA	-0.00077
CAATAAGG	-0.0974
AATTAGTG	0.188
CGTTGGGC	-0.0408
GCATTATA	0.152
ACCAGATC	-0.0659
CTTGTTAA	-0.0283
AGGTATCC	0.0225

Sequence	PBM E-score
AAACTAAA	0.199
ACTATAAC	0.0218
CGGCACCG	0.00123
AACTATAT	0.294
CTTATGAA	0.0936
TCGAGTCA	-0.0465
AAAGATGA	0.00284
CGTGTAAA	-0.142
CACGTGGG	-0.172
AATAATGT	0.273
ACCACGCG	-0.0218
CTATTTTC	0.0963
CTCTAAAA	-0.125
TGAACAAA	0.217
ATTAACAA	0.274
AAGATATA	0.152
GTGATAAC	0.125
CCTACAGG	-0.33
ATTATCAC	0.234
ATTATTAC	0.305
AGCTTCCT	0.00798
ATTTCCCG	0.258
AAAACGGA	0.0411
GTTAACTA	0.205
GGGAATCA	-0.0779

Sequence	PBM E-score
GGGGTTAA	-0.0418
AATATTGA	0.172
GATTAATA	0.348
GTATAACA	0.126
GCGTAAGC	0.227
GATGGTAC	0.0499
GGCTGTAA	-0.129
ATGTCCAA	0.0429
CAATTCCA	0.0576
AGACCTTC	-0.134
AAAGTTGC	0.0362
CATATATA	0.322
AGGGTGTC	-0.136
CAATCCCC	0.0168
ACGCAGTA	-0.15
CAATATTG	0.205
ACCTAGAC	-0.126
CGTGGAAA	0.28
ATGGAATA	0.322
TAGTAATA	0.27
AATCAAAT	0.176
ACCATTGG	0.0343
ATGATTAA	0.256
CCGTCATC	-0.075
ATAATCGG	0.291

Sequence	PBM E-score
CCATAATC	0.245
ACGAATTA	0.0396
CGTAAAGC	-0.147
ACGAGTCA	-0.257
AACAAATG	0.0424
CAATAACA	0.193
CACAGCAG	0.0514
CAATATTA	0.275
CGGATTAC	0.122
GTATAATA	0.253
AGAACAAA	0.194
ATATTATA	0.265
ATATTAAG	0.122
GTCACCGA	-0.12
AATATGAA	0.258
AGCAGCAG	-0.0447
AGAGATCT	-0.171
GGGTTGAA	-0.0789
ATTACAAG	0.131
GAGGCGAC	-0.213
ATTTCTCG	0.313
TATCGATA	0.0449
GAATATTC	0.265
ATATGATC	0.258
ATGGACAG	-0.15

Sequence	PBM E-score
CTAGGTTA	0.118
AAGGTGAA	-0.0511
ACGCTTAT	0.101
TCCACTAA	0.0246
AAACCTTG	0.072
GAAAGAAC	-0.0462
CAAGAAGC	0.0478
AATTATTA	0.242
ACTTATCA	0.0834
CAATCATA	0.201
AAGCTACC	0.106
AATGTAAG	0.319
AGAGCTTG	-0.0623
GATTAATC	0.145
GACTGCCC	-0.188
ATCCGCGG	0.271
TTACGCAA	0.306
ATCGGAAC	0.267
ACAATCCA	0.209
TACAATCA	0.152
ATACTACC	-0.0132
CGTTCAAA	-0.0884
CTTACCAC	0.0364
GTTATACA	0.181
